Measured values taken from PubChem BioAssay (NCATS).
Inconclusive results are not listed. The source made the active and inactive calls. Unless noted, calls come from the whole dose curve; as a rule, active = well fitted cell-killing curve with a large enough effect; inconclusive = small, poorly fitted or top-dose-only effect; inactive = flat fitted curve, though single readings scatter.

Experiments:
[1] = Cell Viability - LYMP2-002 (AID 977);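 note: series mostly up to about 92 µM; compound exposure lasted 24 h at 37 °C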
Outline: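 Cytotoxicity is scored as concentration-dependent loss of cellular ATP in a human lymphoblastoid line after 24 hr compound treatment at 37 C. AC50 is obtained by modelling concentration-response data with the Hill equation.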

[2] = Cell Viability - LYMP2-006 (AID 978); note: series mostly up to about 92 µM; nearly all actives have a fitted effect of over 60% in size
Outline: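 Human lymphoblastoid cells, 2500 per well, were preincubated 5 hr at 37 C, then exposed to compounds for 24 hr at 37 C in complete medium. Viability was read as intracellular ATP by CellTiter-Glo luminescence; AC50 from Hill-equation fits of qHTS concentration-response data.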

[3] = Cell Viability - LYMP2-007 (AID 979);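 note: cells exposed to compound for 24 h before reading; nearly all actives have a fitted effect of over 60% in size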
Outline: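 Luminescent ATP signal (CellTiter-Glo) serves as the viability read-out after 24 hr compound treatment of lymphoblastoid cells in complete medium at 37 C. Concentration-response data were fitted to the Hill equation to give AC50 values.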

[4] = Cell Viability - LYMP2-008 (AID 980); note: nearly all actives have a fitted effect of over 60% in size
Outline: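 qHTS, human lymphoblastoid line, 2500 cells/well; 5 hr preincubation, 24 hr compound, 37 C. CellTiter-Glo ATP luminescence. AC50 via Hill equation. Tetraoctylammonium bromide positive control.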

[5] = Cell Viability - LYMP2-012 (AID 982);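 note: cellular ATP by luciferase luminescence where a drop means cytotoxicity; cells exposed to compound for one day before reading; nearly all actives have a fitted effect of over 55% in size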
[6] = Cell Viability - LYMP2-014 (AID 983); note: series mostly up to about 92 µM; nearly all actives have a fitted effect of over 50% in size
Outline: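 Luminescent ATP signal (CellTiter-Glo, 30 min at room temperature) serves as the viability read-out after 24 hr compound exposure at 37 C. Cells were seeded at 2500 per well and settled 5 hr beforehand.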

[7] = Cell Viability - LYMP2-016 (AID 984); note: nearly all actives have a fitted effect of over 55% in size
Outline: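 Human lymphoblastoid cells (LYMP2-016), 2500/well in complete medium, preincubated 5 hr at 37 C, then compound-treated 24 hr at 37 C. Intracellular ATP read by CellTiter-Glo luminescence after 30 min at room temperature; AC50 from Hill-equation concentration-response fits.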

[8] = Cell Viability - LYMP2-018 (AID 985); note: nearly all actives have a fitted effect of over 50% in size
Outline: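 Luminescent ATP signal (CellTiter-Glo, read after 30 min at room temperature) reports viable cells after 24 hr compound treatment at 37 C. Concentration-response data were fitted to the standard Hill equation for AC50.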

[9] = Cell Viability - LYMP2-020 (AID 986); note: series mostly up to about 92 µM; nearly all actives have a fitted effect of over 55% in size
Outline: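 Luminescent ATP signal (CellTiter-Glo, 30 min at room temperature) is the read-out after 24 h compound treatment of lymphoblastoid cells at 37 C. AC50 values come from Hill-equation fits across concentrations.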

[10] = Cell Viability - LYMP2-022 (AID 987); note: nearly all actives have a fitted effect of over 55% in size
Outline: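 qHTS: human lymphoblastoid cells 2500/well; 5 hr 37 C; cpd added; 24 hr 37 C; CellTiter-Glo, 30 min RT; luminescence. AC50 via Hill fit; tetraoctylammonium bromide positive ctrl.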

[11] = Cell Viability - LYMP2-024 (AID 988); note: nearly all actives have a fitted effect of over 60% in size
Outline: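 Steps: seed 2500 cells/well, 5 hr 37 C; add compound, 24 hr 37 C; add CellTiter-Glo, 30 min room temperature; read luminescence. AC50 derived by Hill modelling of concentration-dependent ATP loss.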

[12] = Cell Viability - LYMP2-026 (AID 989); note: nearly all actives have a fitted effect of over 50% in size
Outline: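 Luminescent ATP signal (CellTiter-Glo, 30 min room temperature) measures viable lymphoblastoid cells after 24 hr compound treatment at 37 C. Decreased ATP reflects acute toxicity; AC50 values come from Hill-equation modeling.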

[13] = Cell Viability - LYMP1-002 - Assay at 24 hr (AID 993)
Outline: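 Cells plated 2500/well, 5 hr 37 C; compounds added, 24 hr 37 C; CellTiter-Glo added, 30 min RT; luminescence read. Tetraoctylammonium bromide positive control. Hill-equation AC50.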

[14] = Cell Viability - LYMP1-002 - Assay at 40 hr (AID 994); note: nearly all actives have a fitted effect of over 60% in size
Outline: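 Luminescent ATP signal served as the viability readout, with decreases taken as toxicity. Cells were treated with compounds across a concentration range for 40 hours at 37 C, and AC50 values came from standard Hill modeling.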

[15] = qHTS Assay for Identification of Small Molecule Inducers of Hypoxia Response (AID 2120; active = well fitted curve in the direction sought with a large enough effect in the signal ratio, with a control signal flat, not every such curve was filed as active; the % refers to the signal ratio)
Outline: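 ME-180 HRE-bla cells plated in Opti-MEM/0.5% dialyzed FBS, rested 4-5 h, then dosed with compound titrations by pin tool. After 17 h at 37 degrees C, CCF4 dye loaded 2.5 h at RT; 460/530 nm ratio gave %Activity and AC50.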

[16] = biological target: Estrogen receptor (Homo sapiens) (UniProt P03372); assay: qHTS assay for small molecule antagonists of estrogen receptor alpha signaling (AID 588513; active = well fitted curve in the direction sought with a large enough effect in the signal ratio, with a control signal flat, not every such curve was filed as active; the % refers to the signal ratio)
Estrogen receptor (Homo sapiens), sequence (P03372 whole entry, looked up): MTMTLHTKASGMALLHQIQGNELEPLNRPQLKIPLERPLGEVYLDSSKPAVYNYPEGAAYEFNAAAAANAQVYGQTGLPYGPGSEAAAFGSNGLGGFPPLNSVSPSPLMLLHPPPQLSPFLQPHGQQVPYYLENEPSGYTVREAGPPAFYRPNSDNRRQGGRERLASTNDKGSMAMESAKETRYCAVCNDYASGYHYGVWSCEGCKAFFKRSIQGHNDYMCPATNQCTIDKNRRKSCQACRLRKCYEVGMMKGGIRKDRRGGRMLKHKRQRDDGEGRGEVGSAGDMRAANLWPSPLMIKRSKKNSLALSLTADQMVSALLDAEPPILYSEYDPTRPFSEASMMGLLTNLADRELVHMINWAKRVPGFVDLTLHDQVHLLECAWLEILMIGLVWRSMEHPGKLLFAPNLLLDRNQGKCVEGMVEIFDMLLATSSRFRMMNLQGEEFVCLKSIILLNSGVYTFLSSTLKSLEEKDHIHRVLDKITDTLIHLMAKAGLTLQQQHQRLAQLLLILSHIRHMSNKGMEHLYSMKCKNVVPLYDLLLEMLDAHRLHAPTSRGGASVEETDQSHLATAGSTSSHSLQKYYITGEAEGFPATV
Outline: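 ER-alpha-UAS-bla GripTite HEK 293 cells in medium with 2% charcoal/dextran-treated FBS were preincubated 4 h at 37 C, dosed with compound (1:2 titration), stimulated with 0.5nM 17-beta-estradiol for 18 h, then read by CCF4 beta-lactamase fluorescence.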

[17] = biological target: Estrogen receptor (Homo sapiens) (UniProt P03372); assay: qHTS assay for small molecule agonists of estrogen receptor alpha signaling (AID 588514; calls by dose curve; note: nearly all actives have a fitted effect of over 70% in size)
Outline: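 Cells were plated at 5000/well, incubated 4 hrs at 37 C, dosed with compound titration series, incubated 18 hrs at 37 C, loaded with CCF4 dye for 2 hrs at RT, then fluorescence was read.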

[18] = Cell Viability - LYMP2-010 (AID 981); note: nearly all actives have a fitted effect of over 55% in size
Outline: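 Luminescent ATP signal (CellTiter-Glo) served as the viability read-out. Cells of the human lymphoblastoid line were treated with compound over a concentration range for 24 hours at 37 C, and AC50 values came from Hill-equation modeling.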

Measured: Potency

Cc1ccccc1C=O
inactive: [1] | [2] | [3] | [4] | [5] | [6] | [7] | [8] | [9] | [10] | [11] | [12] | [13] | [14] | [15] | [16] | [17]

CCC(C)(C)C(=O)O
inactive: [1] | [2] | [3] | [4] | [18] | [5] | [6] | [7] | [9] | [10] | [11] | [12] | [13] | [14] | [15] | [16] | [17]

ClC/C=C/CCl
inactive: [1] | [2] | [3] | [4] | [18] | [6] | [8] | [10] | [12] | [13] | [14] | [15] | [16] | [17]

CCOCC(=O)O
inactive: [1] | [2] | [3] | [4] | [18] | [5] | [6] | [9] | [10] | [11] | [12] | [13] | [14] | [15] | [16] | [17]

COc1ccc(N)c(OC)c1
inactive: [1] | [2] | [3] | [18] | [5] | [6] | [7] | [8] | [9] | [10] | [11] | [12] | [13] | [14] | [15] | [16] | [17]

C=C(C)C(=O)OCCCCCC
inactive: [1] | [2] | [3] | [4] | [5] | [6] | [7] | [8] | [9] | [10] | [11] | [12] | [14] | [15] | [16] | [17]

Cc1cc(C)cc([N+](=O)[O-])c1
inactive: [1] | [2] | [3] | [4] | [18] | [5] | [6] | [7] | [9] | [10] | [11] | [12] | [13] | [14] | [15] | [16] | [17]

Oc1c(Cl)ccc(Cl)c1Cl
inactive: [1] | [2] | [3] | [5] | [6] | [7] | [8] | [9] | [10] | [11] | [12] | [13] | [14] | [15] | [16] | [17]

CCCCC(CC)COCC1CO1 (stereo unspecified)
inactive: [1] | [2] | [18] | [5] | [6] | [7] | [8] | [9] | [10] | [11] | [12] | [13] | [14] | [15] | [16] | [17]
